The source of these data is PubChem BioAssay (NCI).

Structures are written as SMILES. This is part of a sample that, as a whole, favours compounds with a hit. Of some 83,000 tested, about 20% had one in any assay.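 Plates (96-well) were seeded with cells, treated with compound at one concentration, and incubated for 48 hours before percent growth was determined.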 Active and inactive are the calls of the source. Rule for the calls: active = growth percent below 10; inactive = the rest.

The test system of this assay is HL-60(TB) leukemia. In words: NCI-60 one-dose screen, 48 h (100 = growth as untreated, 0 = no growth, -100 = all killed). The conditions noted are these: 10 µM unless noted.
For the compound `CC1(C)NCCC[C@]2(C)[C@H]3CC=C4[C@@H]5C[C@](C)(COC(=O)c6ccccc6C(=O)O)CC[C@]5(C)CC[C@@]4(C)[C@]3(C)CC[C@@H]12`, the growth was 65.3% (inactive).
Regarding `COC(=O)[C@H](Cc1cn(C)cn1)NC(=O)[C@H](CC(=O)OCc1ccccc1)NC(=O)Nc1cc(C(F)(F)F)cc(C(F)(F)F)c1`, the growth is -68.9% [100 µM] (active).
For the compound `FC(F)(F)c1ccc(-c2cnc(Cl)nc2NC2CCCCCC2)cc1`, the growth was -6.33% (active).
In the case of `Fc1cc(-c2ncc(-c3cc(F)c(F)c(F)c3)c(NC3CCCCCC3)n2)cc(F)c1F`, the growth was 97.4% (inactive).
For the compound `CNC(=O)c1c(C)oc2cc(Oc3ncnc4cc(OC)c(OC)cc34)ccc12`, the growth was 117% (inactive).
For `Cc1cccc(C(=O)N(C(C)C)C(C)C)c1`, the growth was 99.1% (inactive).
Take `S=C(c1ccc2c(c1)OCO2)N1CCN(c2ccccc2Cl)CC1`: the growth was 87.6% (inactive).
In the case of `Cc1nn(-c2ccccc2)c(-n2ccnc2)c1/C=N/Nc1nc(-c2ccc(F)cc2)cs1` it was 94.4% (inactive).
`CCOC(=O)C(C(C)=O)c1nc2sc3cc(Cl)ccc3n2c(=N)c1C#N` (stereo not given): the growth is 115% (inactive).
`Brc1ccc(-c2cnc3nonc3n2)cc1`: the growth is 19.6% (inactive).
On to `CC(=O)O[C@@]12CO[C@@H]1C[C@H](O)[C@@]1(C)C(=O)[C@H](O)C3=C(C)[C@@H](OC(=O)[C@H](O)[C@@H](NC(=O)OC(C)(C)C)c4ccccc4)C[C@@](O)([C@@H](OC(=O)c4ccccc4)C12)C3(C)C` (stereo not given in full), for which the growth is -12.9% (active).
Regarding `CC1(C)CC[C@]2(CO)CC[C@]3(C)[C@](O)([C@H](O)C[C@@H]4[C@@]5(C)CCCNC(C)(C)[C@@H]5CC[C@]43C)[C@@H]2C1`, the growth is 71% (inactive).
For `Cc1cc([N+](=O)[O-])c(C)cc1C(=O)O`, the growth is 107% (inactive).
Turning to `Oc1cccc(CCc2ccc(Oc3cc(CCc4cccc(O)c4)cc(O)c3O)cc2)c1`, the growth was 15.3% (inactive).
For `CCN(CC)CC(=O)Nc1c(C)ccc(N)c1C`, the growth is 74.2% (inactive).
As for `CC(C)(C)C(=O)OCOP(=O)(OCOC(=O)C(C)(C)C)C1CC(O)N(O)C1=O` (stereo not given), the growth is 13.1% (inactive).
Consider `BrC1=C(Br)C(Br)(Br)C(Br)=C1Br`, for which the growth was 27.4% (inactive).
`COc1ccc(C(=O)n2nc(/C=C/c3ccc(O)c(OC)c3)cc2/C=C/c2ccc(O)c(OC)c2)cc1`: the growth was -15.6% (active).
In the case of `N#Cc1c(-c2ccc(Cl)cc2)n(O)c2ccccc12` it was -0.349% (active); in that of `CCN(CC)CCOCC[C@H]1CC[C@H]2[C@@H]3[C@H](C)Cc4cc(OS(N)(=O)=O)ccc4[C@H]3CC[C@]12C`, -74.9% (active); in that of `CC1C2CCC(C2)C1COCCOCCO` (stereo not given), 108% (inactive).
As for `COc1cc(-c2nc3ccccc3[nH]2)ccc1OCc1nnc(-c2ccc(Br)cc2)o1`, the figure is 84.2% (inactive); as for `Cc1ccc(SCN2CCN(c3cccc(Cl)c3)CC2)cc1`, 111% (inactive); as for `N[C@@H](CO)C(=O)O`, 106% (inactive).
Consider `COc1cc(Cn2ncc3ccc(NC(=O)c4cc5ccccc5oc4=N)cc32)cc(OC)c1OC`, for which the growth was 64.8% (inactive).
For the compound `Cc1c(-c2csc(-n3nc(C(F)(F)F)cc3C(F)(F)F)n2)no[n+]1[O-]`, the growth was 97% (inactive).
For `O=C(C=C=Nc1ccccc1)C(=O)N=C=Cc1ccccc1`, the growth was -26% (active).
Turning to `CCn1cc(-c2ccnc3[nH]c(-c4cccc(CN(C)C)c4)cc23)c(-c2ccc(NC(=O)N(C)C)cc2)n1`, the growth was -40.6% (active).
For the compound `COc1ccc(C2C(N)=NNC2c2cccc(O)c2)cc1` (stereo not given), the growth was 97.9% (inactive).
On to `COC(=O)/C=C1/SC(=Nc2ccc([N+](=O)[O-])cc2)N(CCc2c[nH]c3ccccc23)C1=O`, for which the growth was 69.8% (inactive).
In the case of `CCS/C(Nc1ccccc1)=C(\C#N)C(=O)Nc1ccc(OC)cc1` it was -15.6% (active); in that of `O=C(NCc1ccc2c(c1)OCO2)NCC1CCCC(CNC(=O)NCc2ccc3c(c2)OCO3)C1` (stereo not given), 108% (inactive).
Consider `CC1(C)CC[C@]2(C(=O)OC(=O)[C@]34CCC(C)(C)C[C@@H]3C3=CC[C@@H]5[C@@]6(C)CCC(=O)C(C)(C)[C@@H]6CC[C@@]5(C)[C@]3(C)CC4)CC[C@]3(C)C(=CC[C@@H]4[C@@]5(C)CCC(=O)C(C)(C)[C@@H]5CC[C@]43C)[C@H]2C1`, for which the growth is 6.37% [100 µM] (active).
As for `O=C(Nc1ncc(Cc2ccc(Cl)cc2)s1)C1=NCCCCN1`, the growth was 97% (inactive).
As for `CCOC(=O)C(CC(c1ccccc1)N1CCCCC1)[N+](=O)[O-]` (stereo not given), the growth was 73.4% (inactive).
On to `CCCCCCNC(=O)Oc1ccc(/C(=C(\C)c2ccccc2)c2ccc(OCCCN(C)C)cc2)cc1`, for which the growth is 78% (inactive).
As for `CC1=C[C@H]2c3c(c(O)c(O)c4oc5cc(O)ccc5c(=O)c34)[C@H](c3cc(O)c(O)c4oc5cc(O)ccc5c(=O)c34)[C@H]2C(C)(C)C1`, the figure is 17.8% (inactive); as for `CCCCCCC/C=C/[C@H]1O[C@]23C(=O)C[C@@]4(C[C@@H](OC5OC(CO)C(O)C(O)C5O)C[C@@H]4[C@H]2C=C1C)OC3=O` (stereo not given in full), -13.1% (active).
For the compound `CCOC(=O)C1=C(C(=O)c2ccc(Br)cc2)C(c2ccc(Br)cc2)NC(=S)N1` (stereo not given), the growth is 117% (inactive).
In the case of `N#C/C(=C\c1ccc([N+](=O)[O-])s1)c1nc2cc(Br)ccc2s1`, the growth was 17.7% (inactive).
